Data as given in the supplement of paper PMC6555819.

Key:
Assay in all cases: PBM binding z-score (relative to random genomic background probes); higher = stronger binding; sequences stand for … in GC…GCGATTGACAGCGTAGAATGAAGG
[1] = tested on: FXR:RXRa (NR concentration 270 nM, RXRa partner concentration 90 nM)
In short: (§1)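 On custom Agilent 4×180K arrays, double-stranded probes with 34-nt variable regions carried direct-repeat seeds, single-nucleotide variants, half-site ablations or random human genomic background. Ligand-free nuclear receptor dimers were applied for 1 h, and binding was read with antibodies against each partner (one per run). Binding z-scores come from regression-normalized fluorescence, with the random background probes as reference.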

[2] = tested on: LXRa:RXRa (NR concentration 270 nM, RXRa partner concentration 90 nM)
In short: as §1

[3] = tested on: LXRa homodimer (NR concentration 270 nM)
In short: as §1

[4] = tested on: LXRb:RXRa (NR concentration 270 nM, RXRa partner concentration 90 nM)
In short: as §1

[5] = tested on: LXRb homodimer (NR concentration 270 nM)
In short: as §1

[6] = tested on: PPARa:RXRa (NR concentration 270 nM, RXRa partner concentration 90 nM)
In short: as §1

[7] = tested on: PPARg:RXRa (NR concentration 180 nM, RXRa partner concentration 90 nM)
In short: as §1

[8] = tested on: PPARg:RXRa 270nM:90nM, anti-RXR (NR concentration 270 nM, RXRa partner concentration 90 nM)
In short: as §1

[9] = tested on: PPARg:RXRa 30nM:10nM, anti-RXR (NR concentration 30 nM, RXRa partner concentration 10 nM)
In short: as §1

[10] = tested on: PPARg:RXRa 90nM:30nM, anti-RXR (NR concentration 90 nM, RXRa partner concentration 30 nM)
In short: as §1

[11] = tested on: PPARg:RXRa DBDmut IVT, anti-RXR (DBD mutation: RXRa K156A/R161A, NR concentration 270 nM, RXRa partner concentration 90 nM)
In short: as §1

[12] = tested on: PPARg:RXRa IVT, anti-PPARg (NR concentration 270 nM, RXRa partner concentration 90 nM)
In short: as §1

[13] = tested on: PPARg DBDmut:RXRa IVT, anti-PPARg (DBD mutation: PPARg1 K132A/R137A, NR concentration 270 nM, RXRa partner concentration 90 nM)
In short: as §1

[14] = tested on: PPARg DBDmut IVT, anti-PPARg (DBD mutation: PPARg1 K132A/R137A, NR concentration 270 nM)
In short: as §1

[15] = tested on: PPARg homodimer (NR concentration 180 nM)
In short: as §1

[16] = tested on: PXR:RXRa (NR concentration 270 nM, RXRa partner concentration 90 nM)
In short: as §1

[17] = tested on: PXR homodimer (NR concentration 270 nM)
In short: as §1

[18] = tested on: RARa:RXR (NR concentration 270 nM, RXRa partner concentration 90 nM)
In short: as §1

[19] = tested on: RARa homodimer (NR concentration 270 nM)
In short: as §1

[20] = tested on: RARb:RXRa (NR concentration 270 nM, RXRa partner concentration 90 nM)
In short: as §1

Row | Sequence | PBM binding z-score [1] | PBM binding z-score [2] | PBM binding z-score [3] | PBM binding z-score [4] | PBM binding z-score [5] | PBM binding z-score [6] | PBM binding z-score [7] | PBM binding z-score [8] | PBM binding z-score [9] | PBM binding z-score [10] | PBM binding z-score [11] | PBM binding z-score [12] | PBM binding z-score [13] | PBM binding z-score [14] | PBM binding z-score [15] | PBM binding z-score [16] | PBM binding z-score [17] | PBM binding z-score [18] | PBM binding z-score [19] | PBM binding z-score [20]
1 | CGCCCAAGGTCAAGGTCAGTGAAAGAGACTCGAA | 7.66 | 5.71 | 1.02 | 4.47 | 1.05 | 5.96 | 6.1 | 5.9 | 2.41 | 4.9 | 3.15 | 4.18 | 0.61 | -0.556 | 3.84 | 4.83 | 0.538 | 5.32 | 1.22 | 5.62
2 | ACTAGCAGGCCAAGCTTGGGTCACTCAAACAAAG | -0.0796 | 0.111 | -0.692 | 0.455 | -0.932 | 1.22 | 0.00964 | 0.21 | -0.684 | -0.194 | 1.14 | 0.724 | -0.775 | -0.566 | 0.296 | 0.742 | -0.908 | 1.66 | -1.21 | 1.77
3 | CGTTACGGGTCAAGGTTATAGCACGGGTGGTACG | 5.94 | 3.83 | 0.0546 | 3.09 | -0.0956 | 5.35 | 4.95 | 4.72 | 1.51 | 3.37 | 2.15 | 3.69 | 0.343 | -0.183 | 1.78 | 3.44 | 0.111 | 3.92 | 0.367 | 4.29
4 | CTACCAAGGTGTACAAGGTCGTTGATTACTATTC | 0.534 | 0.766 | 0.255 | 1.26 | -0.288 | 1.31 | 0.268 | 0.583 | -0.154 | 0.498 | 0.458 | 0.771 | 0.278 | 0.0269 | 0.61 | 1.61 | 1.18 | 1.47 | 0.124 | 0.901
5 | CGTCCAAGGTCAGCAGGTCTGTGAAAGCGACGTG | 5.03 | 3.02 | -0.272 | 2.06 | -0.284 | 4.16 | 2.65 | 3.06 | 0.0215 | 1.57 | 2.57 | 2.56 | 0.914 | -0.164 | 2.67 | 2.58 | 0.407 | 3.61 | 0.46 | 4.85
6 | TCTTGTAGATCAAGCAGGTTAAGAGAGCCTGAGT | 0.126 | 0.03 | -0.729 | 0.145 | -0.665 | 0.53 | -0.372 | 0.87 | 2.06 | 1.55 | 1.44 | 0.423 | -0.603 | -0.0222 | -0.58 | 0.103 | -0.227 | -0.116 | -0.124 | 0.0485
7 | GTACCAAGGTGAATAGGTCGCTGATGAGTAGGCG | 0.713 | 0.531 | -0.254 | 0.0295 | -0.695 | 1.95 | 1.48 | 1.74 | 0.17 | 1.14 | 1.89 | 2.89 | -0.721 | -0.6 | 0.508 | 0.271 | -0.637 | 1.34 | -0.0761 | 2.07
8 | ACTAGCAGGCCAAGTTTGGGTCACTCAAACAAAG | 0.133 | 0.0719 | -0.339 | 0.663 | -0.95 | 1.49 | 0.094 | 0.413 | -0.485 | 0.0599 | 1.09 | 1.22 | -0.627 | -1.37 | 0.284 | 0.859 | -0.237 | 1.45 | -0.797 | 1.83
9 | TCTATTAGTTGATTAGGGCAATCGAAACAGCGGA | 0.665 | 0.828 | 0.306 | 0.766 | 0.542 | 0.871 | 0.0917 | 2.06 | 3.7 | 2.93 | 2.23 | 1.29 | 0.785 | 0.869 | 1.1 | 0.568 | 0.192 | 0.781 | 1.56 | 0.778
10 | TCAGACAGGTGAACGTAACTCAGGTACGCAGTCG | 0.443 | 0.558 | -0.111 | 0.538 | -0.313 | 1.43 | 1.05 | 2.06 | 3.66 | 2.83 | 2.71 | 1.55 | 0.22 | -0.331 | 0.406 | 0.573 | 0.448 | 0.752 | 0.0461 | 1.19
11 | AGTCAAAGTTCACTAGGTAACTTAAGATTCAGCT | 5.3 | 5.02 | 3.26 | 3.15 | 1.21 | 4.91 | 6.82 | 6.55 | 3.6 | 5.72 | 2.47 | 4.8 | 2.06 | 1.17 | 1.24 | 4.02 | 2.95 | 3.07 | 1.01 | 4.73
12 | CCTCGTAGGACAGAAGGTCAGAGCTGTCCGCTTT | 1.05 | 1.85 | 0.197 | 1.35 | -0.387 | 2.11 | -0.00358 | 1.14 | -0.551 | 0.426 | 0.395 | 0.358 | -0.69 | -1.03 | 1.25 | 1.47 | -0.0848 | 2.1 | -0.0313 | 3.02
13 | ATATGTAGGCTAAGGGTCATTCAGGTTGGTTCGC | 3.79 | 3.76 | 1.84 | 3.73 | 1.39 | 6.17 | 10.2 | 8.9 | 9.28 | 9.65 | 5.51 | 6.21 | 1.21 | 1.43 | 2.35 | 4.78 | 1.76 | 4.17 | 0.917 | 3.36
14 | TCTTATAGGTAAATGCTAGGTGAAAGTCCGATCT | 1.33 | 1.6 | 0.477 | 1.11 | 0.669 | 1.27 | 0.531 | 2.5 | 3.79 | 3.41 | 3.93 | 2.62 | 1.31 | 1.13 | 1.1 | 0.946 | 0.588 | 1.4 | 1.65 | 0.769
15 | TCTTGTAGATCAGCTGGTTAAGAAAGCTGGCCAA | 0.0372 | -0.146 | -0.717 | -0.0754 | -0.836 | 0.363 | -1.11 | 1.04 | 2.43 | 1.75 | 1.46 | -0.0157 | -0.253 | -0.0877 | -0.903 | 0.0917 | -0.51 | 0.0228 | -0.485 | -0.526
